Each structure is given as a SMILES string. About 5,800 (36%) of roughly 16,000 compounds were called active. Not shown: some 23% with an inconclusive outcome. The list shows a part of the results. A number with no mark means an inactive call. The call rests on the fitted dose curve; in most records, active means well fitted curve in the direction sought with a large enough effect; inconclusive means small, poorly fitted or top-dose-only effect, or effect the other way; inactive means no such curve, though single readings can be large or run the other way.
On the % scale 0 is the no-effect control and ±100 the full control effect.

Cytochrome P450 2C19 (Homo sapiens), sequence (P33261 whole entry, looked up): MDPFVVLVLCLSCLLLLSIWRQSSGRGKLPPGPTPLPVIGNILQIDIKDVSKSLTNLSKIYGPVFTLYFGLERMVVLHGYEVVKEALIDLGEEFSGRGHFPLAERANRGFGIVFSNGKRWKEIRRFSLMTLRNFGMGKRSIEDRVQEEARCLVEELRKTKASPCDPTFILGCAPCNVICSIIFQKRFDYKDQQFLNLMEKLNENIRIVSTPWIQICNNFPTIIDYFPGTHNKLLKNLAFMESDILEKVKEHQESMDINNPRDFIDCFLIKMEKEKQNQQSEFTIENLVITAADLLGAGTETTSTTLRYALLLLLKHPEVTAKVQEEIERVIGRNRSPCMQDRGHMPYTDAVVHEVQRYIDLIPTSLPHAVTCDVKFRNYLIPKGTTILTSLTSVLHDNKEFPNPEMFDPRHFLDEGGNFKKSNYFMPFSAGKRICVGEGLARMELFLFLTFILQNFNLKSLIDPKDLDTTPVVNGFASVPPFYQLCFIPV

The experiment concerns the target Cytochrome P450 2C19 (Homo sapiens) (UniProt P33261). Briefly: Cytochrome panel assay with activity outcomes. Particulars: recombinant CYP, pro-luciferin dealkylation, luminescence, p450-cyp2c19; series mostly up to 57.1 µM; activity, negative = inhibition: at the top concentration.
In the case of `CO/N=C\c1ccc(C(=O)N2[C@H](c3ccc(C)cc3)[C@@H](C)CC[C@H]2C(=O)OC)cc1`, the “activity, negative = inhibition” value is -39.6% [at 11.4 µM]. On the same count and under the same terms, the value for `C/C(=C\C1CCCCC1)C(NC(=O)c1ccc(C(F)(F)F)cc1)c1ccc(-c2ccccc2)cc1` (configuration not stated) was 1.59%. Broadly, the AC50 is the concentration at which the activity in the assay is half-maximal. Turning to `Cc1cccc(N(NC(=O)C(C)(C)O)C(=O)c2ccccc2)c1`, the AC50 was 20 µM (active). As for `Cc1ccc(S(=O)(=O)/C=C\C#N)cc1`, the AC50 was 5.01 µM (active). On to `c1ccc(CCN2CCN=C2Cc2ccccc2)cc1`, for which the activity, negative = inhibition is 7.77% [at 11.4 µM]. With `O=C1COC(c2ccccc2O)=NN1CCCN1CCCC1`, the activity, negative = inhibition is 43.2% [at 11.4 µM]. As to `O=C(Oc1ccccc1)N1CCC2(CCCN(c3ccccc3)C2)CC1`, the AC50 is 15.8 µM (active). With `CC(C)c1ccc(CN(C(=O)C2COc3ccccc3O2)C2CCS(=O)(=O)C2)cc1` (configuration not stated), the AC50 was 10 µM (active). Consider `O=C1CCCC=C1[C@H](O)c1ccc([N+](=O)[O-])cc1`, for which the activity, negative = inhibition is -22% [at 11.4 µM]. Regarding `O=C(O)CNCCc1ccccc1`, the activity, negative = inhibition was 4.74% [at 11.4 µM].

On to `CCOC(=O)CC1NC(=O)c2ccccc21` (configuration not stated), for which the “activity, negative = inhibition” value is -29.3%. Still for that read-out and setting: the same measure for `C#CCn1c(=O)c2c(ncn2C)n(C)c1=O`: -7.88%. As to `CC(=O)N1CCC2(CCCN(c3cccc(-c4ccccc4)c3)C2)CC1`, the AC50 was 15.8 µM (active). `COc1ccccc1C(=O)N/C(=C/c1ccc(Br)cc1)C(=O)NCC(=O)O`: the AC50 is 25.1 µM (active).

Turning to `CC1=NN(c2ccc(F)cc2)C(=O)C1C(c1cccc(O)c1)c1c(C)[nH]n(-c2ccc(F)cc2)c1=O` (configuration not stated), the AC50 is 17.8 µM (active). On the same count and under the same terms, the same measure for `COc1ccccc1-c1cc(C(=O)Nc2cc(C)n(Cc3ccc(Cl)cc3)n2)no1`: 2.51 µM (active).

Regarding `COc1ccc(N(C)C(=O)c2ccc3nc(-c4ccccc4)c(-c4ccccc4)nc3c2)cc1`, the half-maximal activity concentration (AC50) was 8.91 µM (active).

In the case of `CC1CCN(CCOc2cc(Cl)ccc2Cl)CC1`, the AC50 was 7.08 µM (active). With `O=c1cc(CO)oc(CN2CCCC2)c1O`, the “activity, negative = inhibition” value was -9.57%.

Consider `CC(=O)N[C@@H]1CONC1=O`, for which the activity, negative = inhibition was 21.6% [at 11.4 µM]. For `O=C(NCC1CCCO1)c1onc(CSc2ccccc2F)c1C(=O)O` (configuration not stated), the “activity, negative = inhibition” value is 37.7%.

Regarding `COC(=O)c1ccc(Cl)c(NC(=O)c2ccc(-c3ccccc3)cc2)c1`, the “activity, negative = inhibition” value is -8.48%. For the compound `Fc1ccc(CN(C2=NCCN2)c2c(Cl)cccc2Cl)cc1`, the “activity, negative = inhibition” value is -36.9%.

For `Cn1ncc([N+](=O)[O-])c1C(=O)N1CCOCC1`, the “activity, negative = inhibition” value is -1.66%. On the same count and under the same terms, the same measure for `CN(C)Cc1ccccc1-c1cncnc1NC1CC1`: -12.7%.

With `O=C(c1cccc(F)c1)N1CCC2(CCN(Cc3nccs3)CC2)CC1`, the half-maximal activity concentration (AC50) was 1.58 µM (active). Same read-out and setting: the value for `O=C(Cc1ccccc1I)Nc1ccccc1` was 6.31 µM (active); that for `Cc1[nH]n(-c2ccccc2)c(=O)c1CCOC(=O)c1ccc(C(F)(F)F)cc1` was 3.98 µM (active). Same read-out and setting: the same measure for `CCCn1nc(C(=O)NCC(C)(C)N2CCOCC2)c2ccccc2c1=O`: 17.8 µM (active).

As to `Nc1nc(N)nc(CC(=O)O)n1`, the activity, negative = inhibition was -6.24% [at 11.4 µM]. For the compound `CCCNC(=O)N1N=C(c2ccc(N)cc2)c2cc3c(cc2[C@H]1C)OCO3`, the “activity, negative = inhibition” value is -37.3%. Regarding `O=C(N/N=C\c1cccc(O)c1)c1ccncc1`, the “activity, negative = inhibition” value was -1.11% [at 11.4 µM]. Take `O=c1c2ccccc2nnn1CSc1ccc2c(c1)OCCO2`: the AC50 is 1.12 µM (active). Turning to `CC1=CC(C)(C)Nc2ccc(CSc3ccccc3)cc21`, the concentration at half-maximal activity (AC50) is 0.316 µM (active). The same measure, in the same setting: the value for `COc1ccc2cc3cc(C(=O)Nc4ccc5c(c4)OCO5)oc3nc2c1` was 7.08 µM (active). Turning to `CC(C)CO/N=C1/[C@H]2O[C@@H]2[C@@H](O)[C@H]2[C@H]1CCn1c(=O)n(-c3ccccc3)c(=O)n12`, the activity, negative = inhibition was 15.7% [at 11.4 µM]. On the same count and under the same terms, the same measure for `N[C@H](CCCP(=O)(O)O)C(=O)O`: -15%.

Turning to `CCOC(=O)c1c(-c2ccc(OC)cc2)csc1NC(=O)CCN1C(=O)c2ccccc2C1=O`, the AC50 is 5.62 µM (active). With `O=C(NCCNS(=O)(=O)c1ccc(Cl)cc1)c1cc(OCC(F)(F)F)ccc1OCC(F)(F)F`, the AC50 was 2.51 µM (active). With `COCCn1c(=O)c(C)nc2cnc(N3CCNCC3)nc21`, the “activity, negative = inhibition” value is -13.7%. Still for that read-out and setting: the value for `CNc1cnn(-c2ccccc2)c(=O)c1Cl` was -9.49%; that for `C[C@H](N)C(=O)O` was 30.8%. Consider `c1cc(NNc2cccc(-c3nn[nH]n3)c2)cc(-c2nn[nH]n2)c1`, for which the “activity, negative = inhibition” value was 14.6% [at 11.4 µM]. For the compound `CC(=O)NCCNc1ncnc2ccc(-c3ccccc3C)cc12`, the AC50 was 20 µM (active).

`Cc1ccccc1-c1cc(N(C)Cc2ccco2)ncn1`: the half-maximal activity concentration (AC50) is 6.31 µM (active). In the case of `CCOC(=O)c1c(NC(=O)c2c(C)noc2C)sc2c1CCCCC2`, the “activity, negative = inhibition” value was -4.88%. Still for that read-out and setting: the same measure for `NC(=O)NC(=O)Nc1ccccc1Cl`: -12.5%. Take `COc1ccc(S(=O)(=O)N2CCN(CC(=O)Nc3cc(OC)cc(OC)c3)CC2)cc1`: the AC50 is 14.1 µM (active).

On to `Fc1ccc(-c2csc(N3CCC(c4ccccc4)C3)n2)cc1` (configuration not stated), for which the AC50 is 11.2 µM (active).

For the compound `CN(C)c1ccnc(-c2cccc(NS(C)(=O)=O)c2)n1`, the “activity, negative = inhibition” value was 20.5%.

For `NC(=NC1C2CC3CC(C2)CC1C3)Nc1ccc(I)cc1` (configuration not stated), the AC50 was 5.01 µM (active). Regarding `CC(=O)OC[C@@H]1O[C@@H](O/N=C2/C[C@@H](O)[C@@H](O)[C@@H]3[C@@H]4C(=O)N(C5CCCCC5)C(=O)[C@H]4CC[C@@H]23)[C@H](OC(C)=O)[C@H](OC(C)=O)[C@@H]1OC(C)=O`, the activity, negative = inhibition was 2.25% [at 11.4 µM].

With `CCOC(=O)c1c(C)c(C(=O)N2CCCCCC2)c(C)n1C`, the AC50 is 7.08 µM (active). Same read-out and setting: the same measure for `CCOC(=O)n1c(=O)n(Cc2c(Cl)cccc2Cl)c2ccccc21`: 2 µM (active). On the same count and under the same terms, the same measure for `COCCNc1cc(-c2ccccc2CN(C)C)ncn1`: “inactive”. With `C=C1C(=O)C=C2CN(C(=O)c3ccccc3)[C@@](Cc3ccc(OC)cc3)(C(=O)OC)[C@@H]12`, the AC50 was 20 µM (active). The same measure, in the same setting: the same measure for `CCOc1ccc(/C=C2\C(=O)c3ccccc3OC2c2ccccc2)cc1` (configuration not stated): 1.12 µM (active); for `COc1ccc2cc3cc(C(=O)NCc4ccc5c(c4)OCO5)oc3nc2c1`: 10 µM (active).

For `O=C(COC(=O)c1cccc(S(=O)(=O)N2CCOCC2)c1)Nc1nc(-c2ccccc2Cl)cs1`, the AC50 is 3.98 µM (active).

For the compound `O=C(OCCNC(=O)c1ccc2ccccc2n1)c1ccc(F)cc1`, the AC50 is 7.94 µM (active). `CN1CCN(c2ncc3nc(-c4ccccc4)c(=O)n(Cc4cccs4)c3n2)CC1`: the “activity, negative = inhibition” value was -25.6%. The same measure, in the same setting: the value for `CO[C@@H]1COC(=O)C/C=C\[C@H](C)[C@H](OC)COC(=O)[C@H]2CCCN2C(=O)C/C=C\[C@H]1C` was 3.47% [at 11.4 µM]; that for `C[C@H]1C[C@H]2[C@H]3CCC4=CC(=O)C=C[C@@]4(C)[C@]3(F)[C@H](O)C[C@]2(C)[C@@]1(O)C(=O)COP(=O)(O)O` was 18.4% [at 11.4 µM]; that for `COc1ncc2nc(-c3cn(C)c4ccccc34)c(=O)n(CCC#N)c2n1` was 4.22%. As to `O=C(O)Cn1ccnc1[N+](=O)[O-]`, the activity, negative = inhibition was 4.05% [at 11.4 µM]. Still for that read-out and setting: the same measure for `O=C1CC[C@H](NC(=O)c2ccccc2)C(=O)N1`: 28.7% [at 11.4 µM]. Regarding `Cc1onc(-c2ccccc2Cl)c1C(=O)Nc1nnc(Cc2ccc(Cl)cc2)s1`, the AC50 is 15.8 µM (active).

For `O=C(Cc1ccccc1[N+](=O)[O-])NCc1ccccc1Cl`, the AC50 was 31.6 µM (active). The same measure, in the same setting: the value for `COc1ccc(-c2ccc(=N)n(CCCC(=O)O)n2)cc1` was 0.158 µM (active); that for `COC(=O)c1nn(-c2cccc(C(F)(F)F)c2)c(=O)cc1Sc1ccccn1` was 5.62 µM (active); that for `Cc1ccc(CNC(=O)C2CCCN2C(=O)NCc2ccccc2)cc1` (configuration not stated) was 10 µM (active). The same measure, in the same setting: the value for `O=[N+]([O-])/C=C/c1cn(Cc2ccccc2)c2ccccc12` was 1.41 µM (active).

On to `O=C(O)c1cc2c(cc1S(=O)(=O)O)[C@H]1[C@@H]([C@H]3[C@H]2[C@@]2(Cl)C(Cl)=C(Cl)[C@]3(Cl)C2(Cl)Cl)[C@]2(Cl)C(Cl)=C(Cl)[C@@]1(Cl)C2(Cl)Cl`, for which the “activity, negative = inhibition” value is -16.5% [at 11.4 µM]. `CC(C)[C@H]1C(=O)C(C(N)=O)=C(O)[C@]2(O)C(=O)C3=C(O)c4c(O)ccc(N(C)C)c4C[C@H]3C[C@@H]12`: the “activity, negative = inhibition” value is 4.29%. For the compound `O=C(c1ccccc1)c1nc2ccccc2n(CCCn2c(=O)c(C(=O)c3ccccc3)nc3ccccc32)c1=O`, the AC50 was 1 µM (active). Regarding `CCOC(=O)[C@@]12C[C@@H]1/C(=N/O)c1ccccc1O2`, the “activity, negative = inhibition” value is -14.2%. In the case of `Cc1ccc(Sc2nc(C)cc(C)c2S(C)(=O)=O)cc1`, the AC50 was 3.16 µM (active). As for `O=C(c1ccco1)N1CCC2(CC1)CCN(c1ccc(-c3ccccc3)cc1)CC2`, the “activity, negative = inhibition” value was -2.45%. On to `C[C@H](NCCC(c1ccccc1)c1ccccc1)c1ccccc1`, for which the AC50 was 5.01 µM (active). On the same count and under the same terms, the same measure for `CC(C)(C)NC[C@H](O)COc1cccc2[nH]c(=O)[nH]c12`: “inactive”. As for `CC[C@H](C)C(=O)O[C@H]1CCC=C2C=C[C@H](C)[C@H](CC[C@@H]3C[C@H](O)CC(=O)O3)[C@H]21`, the “activity, negative = inhibition” value was 4.99%.

As to `COC(=O)[C@@]1(Cc2ccccc2)[C@H]2c3cc(C(=O)N4CCCC4)[nH]c3C[C@H]2CN1C(=O)c1ccccc1`, the AC50 was 0.501 µM (active). Regarding `c1csc(CNc2ncncc2-c2ccc3c(c2)OCO3)c1`, the AC50 was 0.794 µM (active). Take `CCCc1cc(C(=O)Cc2nc3ccccc3s2)c(O)cc1O`: the AC50 was 0.126 µM (active). In the case of `Cc1nc2c(ccc3nc(NC(=O)c4ccc5c(c4)OCCO5)sc32)s1`, the AC50 is 2.51 µM (active). Take `CCOC(=O)CNC(=O)c1cccnc1`: the “activity, negative = inhibition” value was -3.68%. As for `O=C(O)c1cc(=O)cc(C(=O)O)[nH]1`, the “activity, negative = inhibition” value was 14.5%. The same measure, in the same setting: the same measure for `CC(C)OC(=O)c1cc2c(OC[C@@H](O)CNC(C)(C)C)cccc2[nH]1`: -10.6%.

With `O=C(Nc1ccc2oc(-c3ccccc3F)nc2c1)c1ccc2c(c1)OCCO2`, the AC50 is 3.98 µM (active). The same measure, in the same setting: the value for `C[C@@H](C(=O)NCc1cccc2ccccc12)[C@H]1C[C@]1(C)[C@H](NC(=O)OCc1ccccc1)c1ccccc1` was 2.51 µM (active). Consider `COc1ccc2[nH]cc(CCNc3ccnc(-c4ccoc4)n3)c2c1`, for which the AC50 is 0.501 µM (active). Regarding `CC[C@@]1(O)C(=O)OCc2c1cc1n(c2=O)Cc2cc3c(CN(C)C)c(O)ccc3nc2-1`, the activity, negative = inhibition is -16.8% [at 11.4 µM].

These data come from PubChem BioAssay AID1851 (National Center for Advancing Translational Sciences (NCATS), 2009).
